Test results reported in PubChem BioAssay (NCATS).
Records with an inconclusive call do not appear. Entries that show only a call come without a potency. Calls of active or inactive are those of the source. Calls come from the whole dose curve; as a rule, active = well fitted inhibition curve with a large enough effect; inconclusive = small, poorly fitted or top-dose-only effect; inactive = flat fitted curve, though single readings scatter.

Tests used:
Assay in all cases: qHTS profiling for inhibitors of Plasmodium falciparum proliferation (AID 504749); note: nearly all actives have a fitted effect of over 60% in size
Details in all cases: P. falciparum in erythrocytes, SYBR Green DNA, 72 h; series mostly up to 28.7 µM
CP305 = test system: CP305
How it was run: (§1)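 Infected RBCs, 0.3% parasitemia/2.5% Hct final; cpd 72 h, 37 C, 5% CO2; lysis buffer with saponin/triton/SYBR Green I, o/n RT dark; FI 485/535; norm. to artemisinin (0.29 uM) and DMSO.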

CP315 = test system: CP315
How it was run: as §1

CP325 = test system: CP325
How it was run: as §1

CP329 = test system: CP329
How it was run: as §1

CP335 = test system: CP335
How it was run: as §1

DFO2036 = test system: DFO2036
How it was run: as §1

Dd2 = test system: Dd2
How it was run: as §1

DIV30 = test system: DIV30
How it was run: as §1

DIV14 = test system: DIV14
How it was run: as §1

DIV17 = test system: DIV17
How it was run: as §1
Potency is the fitted concentration of half-maximal effect.

| SMILES | Potency (CP305) | Potency (CP315) | Potency (CP325) | Potency (CP329) | Potency (CP335) | Potency (DFO2036) | Potency (Dd2) | Potency (DIV30) | Potency (DIV14) | Potency (DIV17) |
| --- | --- | --- | --- | --- | --- | --- | --- | --- | --- | --- |
| OC(c1ccccc1)(c1ccccc1)C1CCNCC1 | inactive | inactive | inactive | inactive | inactive | inactive | inactive | – | – | – |
| C[C@]12C=CC(=O)C=C1CC[C@@H]1[C@@H]2CC[C@@]2(C)[C@H]1CC[C@]2(C)O | – | – | – | – | inactive | inactive | inactive | 16.9 µM (active) | – | – |
| CCC1(c2ccccc2)CCC(=O)NC1=O (stereo not given) | inactive | inactive | inactive | inactive | inactive | inactive | inactive | inactive | inactive | – |
| CN1C(=O)[C@@H](NC(=O)c2cc3ccccc3[nH]2)N=C(c2ccccc2)c2ccccc21 | – | – | – | – | – | – | 11.2 µM (active) | – | 12 µM (active) | 10.7 µM (active) |
| CN1C(=O)CN=C(c2ccccc2)c2cc([N+](=O)[O-])ccc21 | inactive | inactive | – | inactive | – | inactive | inactive | inactive | inactive | inactive |
| O=C1NCN(c2ccccc2)C12CCN(CCCOc1ccc(F)cc1)CC2 | – | inactive | – | inactive | – | – | 8.91 µM (active) | – | 8.49 µM (active) | – |
| O=C(NC(=O)c1c(F)cccc1F)Nc1cc(Cl)c(OC(F)(F)C(F)C(F)(F)F)cc1Cl (stereo not given) | inactive | inactive | inactive | inactive | – | – | – | inactive | inactive | inactive |
| COCC(=O)N(c1c(C)cccc1C)C(C)C(=O)OC (stereo not given) | inactive | inactive | inactive | inactive | inactive | – | inactive | inactive | inactive | inactive |
| C=CCOC(Cn1ccnc1)c1ccc(Cl)cc1Cl (stereo not given) | – | 16.9 µM (active) | 15.1 µM (active) | – | – | 12.6 µM (active) | 7.08 µM (active) | 7.57 µM (active) | 5.36 µM (active) | 8.49 µM (active) |
| CCN(CC)CCOC(=O)C(C)(c1ccccc1)c1ccccc1 | – | inactive | – | – | 4.78 µM (active) | – | 0.0891 µM (active) | – | – | 6.01 µM (active) |
| C[N+]1(CCC(C(N)=O)(c2ccccc2)c2ccccc2)CCCCC1 | inactive | inactive | – | inactive | inactive | inactive | inactive | inactive | inactive | inactive |
| CC(C)(C)OC(=O)c1ncn2c1[C@@H]1CCCN1C(=O)c1c(Br)cccc1-2 | inactive | inactive | inactive | inactive | inactive | inactive | inactive | inactive | inactive | – |
| CNC(=O)NC(O)C(Cl)(Cl)Cl (stereo not given) | inactive | inactive | inactive | inactive | inactive | inactive | inactive | inactive | – | inactive |
| Clc1ccc(CO/N=C(\Cn2ccnc2)c2ccc(Cl)cc2Cl)c(Cl)c1 | 13.5 µM (active) | – | 13.5 µM (active) | – | 6.01 µM (active) | 3.98 µM (active) | 4.47 µM (active) | 3.38 µM (active) | 1.51 µM (active) | 1.9 µM (active) |
| Nc1ccc(N)cc1 | – | inactive | – | inactive | – | – | inactive | – | 15.1 µM (active) | 15.1 µM (active) |
| C[C@]12Cc3nonc3C[C@@H]1CC[C@@H]1[C@@H]2CC[C@@]2(C)[C@H]1CC[C@]2(C)O | inactive | inactive | inactive | inactive | – | inactive | inactive | inactive | inactive | inactive |
| C#C[C@]1(O)CC[C@H]2[C@@H]3CCC4=CC(=O)CCC4=C3C=C[C@@]21CC | – | inactive | – | – | – | – | – | – | 4.26 µM (active) | 5.36 µM (active) |
| COc1ccc(CN2CCNCC2)c(OC)c1OC | – | – | – | – | inactive | inactive | inactive | – | – | – |
| CC(Cc1ccccc1)NCc1ccccc1Cl (stereo not given) | inactive | inactive | – | inactive | – | inactive | 12.6 µM (active) | – | – | – |
| c1cc2c(c(N3CCNCC3)c1)OCCO2 | inactive | inactive | inactive | inactive | inactive | inactive | inactive | inactive | inactive | – |
| ClC1=C(Cl)C2(Cl)C(CBr)CC1(Cl)C2(Cl)Cl (stereo not given) | inactive | inactive | inactive | inactive | – | inactive | inactive | inactive | inactive | inactive |
